Results filed as inconclusive are left out. The source made the active and inactive calls. Unless noted, calls follow the shape of the dose curve; as a rule, active = well fitted curve in the direction sought with a large enough effect in the repeat runs; inconclusive = weak or mixed curves; inactive = no such curve, though single readings can be large; an effect the other way counts as inactive or inconclusive.
Assays:
[1] = target: Estrogen receptor (Homo sapiens) (UniProt P03372); test: qHTS assay to identify small molecule agonists of the estrogen receptor alpha (ER-alpha) signaling pathway in the presence of an antagonist (AID 1259383; calls by dose curve; also: top concentration of the series differs between compounds; nearly all actives have a fitted effect of over 15% in size)
In short: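 Quantitative HTS confirmation: compounds titrated at 15 concentrations onto estrogen-deprived VM7Luc4E2 cells carrying a four-ERE luciferase construct, with ICI-182,780 present at 10.0nM final. Signal is luminescence after 22hr exposure.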

[2] = qHTS assay to identify small molecule agonists or antagonists of the thyroid stimulating hormone receptor (TSHR) signaling pathway - wild type cell line counter screen (AID 1259384; calls by dose curve)
In short: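 Wild-type HEK293 cells were plated 18 h at 37 C/5% CO2, pin-dosed with compound plus Ro20-1724 medium, held 30 min at room temperature, then given cAMP-d2 and anti-cAMP-cryptate; fluorescence was read after 1 h. Fifteen concentrations, triplicate.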

[3] = target: Thyrotropin receptor (Homo sapiens) (UniProt P16473); test: qHTS assay to identify small molecule antagonists of the thyroid stimulating hormone receptor (TSHR) signaling pathway (AID 1259385; calls by dose curve; also: nearly all actives have a fitted effect of over 20% in size)
In short: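 TSHR-HEK293 cells were plated and held 18 h at 37C/5% CO2, then given compound plus Ro20-1724 and stimulated with TSH at 1.5 ng/mL final. After 30 min at room temperature, cAMP was detected with cAMP-d2/anti-cAMP-cryptate (1 h) by fluorescence.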

[4] = qHTS assay to identify small molecule agonists of the estrogen receptor alpha (ER-alpha) signaling pathway in the presence of an antagonist - cell viability counter screen (AID 1259386);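 also: series mostly up to about 92 µM; cells exposed to compounds for 22 h at 37 °C before the viability read; nearly all actives have a fitted effect of over 30% in size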
In short: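 The test measures whether compounds kill ER-alpha reporter cells (VM7Luc4E2) under antagonist co-treatment (ICI-182,780, 10.0nM). Fluorescence from CellTiter-Fluor is read after a 22hr exposure.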

[5] = target: Progesterone receptor (Homo sapiens) (UniProt P06401); test: qHTS assay to identify small molecule agonists of the progesterone receptor (PR) signaling pathway (AID 1346784; calls by dose curve; also: nearly all actives have a fitted effect of over 30% in size)
In short: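 Cells (PR-UAS-bla HEK 293T, GripTite) were plated in assay medium containing 2% charcoal-stripped FBS and incubated 6 hr. Test compounds in DMSO were added for 16 hr at 37C. FRET substrate was then loaded for 2 hr at room temperature before fluorescence reading.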

[6] = target: Progesterone receptor (Homo sapiens) (UniProt P06401); test: qHTS assay to identify small molecule antagonists of the progesterone receptor (PR) signaling pathway (AID 1346795; active = well fitted inhibition curve with a large enough effect in the signal ratio in the repeat runs, not every such curve was filed as active; the % refers to the signal ratio)
In short: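 Antagonist mode: compounds tested against 1 nM (final) promegestone stimulation in HEK293T cells expressing PR-UAS-bla reporter, 16 hr at 37C, 5% CO2; beta-lactamase activity detected via B/G FRET substrate after 2 hr at room temperature.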

[7] = qHTS assay to identify small molecule antagonists of the progesterone receptor (PR) signaling pathway - cell viability counter screen (AID 1346798); also: series mostly up to about 92 µM; nearly all actives have a fitted effect of over 50% in size
In short: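 Counter screen for cytotoxicity: viability of PR-UAS-bla HEK293T cells was measured with CellTiter-Glo luminescence following 16 hr compound exposure in the presence of R5020.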

[8] = qHTS assay to identify small molecule agonists of the progesterone receptor (PR) signaling pathway - cell viability counter screen (AID 1346799; calls by dose curve; also: nearly all actives have a fitted effect of over 45% in size)
In short: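 Cells (PR-UAS-bla HEK293T) are plated at 3,000/well in 2% charcoal-stripped FBS medium, rested 6 hr, dosed and incubated 16 hr at 37C. CellTiter-Glo is then added and luminescence measured after 30 min at room temperature.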

[9] = qHTS assay to identify small molecule antagonists of the TGF-beta/Smad signaling pathway - cell viability counter screen (AID 1346824); also: nearly all actives have a fitted effect of over 50% in size
In short: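 SBE-bla HEK 293T cells were plated overnight at 37 C, then given compounds in DMSO plus TGF-beta1 (added as 0.25 ng/mL solution) for 5 hr. After the bla read, CellTiter-Glo was added to the same wells and luminescence read after 30 min at room temperature.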

[10] = qHTS assay to identify small molecule agonists of the TGF-beta/Smad signaling pathway - cell viability counter screen (AID 1346829); also: top concentration of the series differs between compounds; nearly all actives have a fitted effect of over 45% in size
In short: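 CellTiter-Glo luminescence readout; SBE-bla HEK 293T cells, overnight plating, compound 5 hr at 37 C/5% CO2, then bla substrate 2 hr RT, then CellTiter-Glo 30 min RT.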

[11] = qHTS assay to identify small molecule agonists of the TGF-beta/Smad signaling pathway (AID 1346859; active = well fitted activation curve with a large enough effect in the signal ratio in the repeat runs, not every such curve was filed as active; the % refers to the signal ratio; also: series mostly up to about 77 µM)
In short: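 Reporter line: HEK 293T with stably integrated SBE-controlled beta-lactamase. Compound exposure lasts 5 hr at 37 C and 5% CO2; substrate loading follows for 2 hr at room temperature, with emission read at 460 and 530 nm.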

[12] = Human pregnane X receptor (PXR) small molecule agonists, qHTS cell viability counter screen (AID 1346977); also: nearly all actives have a fitted effect of over 50% in size
In short: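 Cytotoxicity counter screen run in the same wells as the PXR luciferase assay, using PXR-Luc HepG2 cells in charcoal-stripped serum medium. Viability: CellTiter-Fluor fluorescence after 24hr compound treatment.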

[13] = Caspase-3/7 induction in HepG2 cells by small molecules, qHTS assay (AID 1346978); also: nearly all actives have a fitted effect of over 15% in size
In short: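 Wild-type HepG2 cells (2,000/well) were settled 5 h at 37 C, 5% CO2, then exposed to compounds in DMSO for 17 h. Caspase-3/7 activity was read by luminescence 30 min after adding Caspase-Glo 3/7 reagent at room temperature.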

[14] = Caspase-3/7 induction in CHO-K1 cells by small molecules, qHTS cell viability counter screen (AID 1346979); also: nearly all actives have a fitted effect of over 35% in size
In short: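 Cytotoxicity counter screen run in parallel with the caspase-3/7 assay: CHO-K1 cells, 16hr compound treatment at 37C, then CellTiter-Fluor for 1hr before fluorescence reading.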

[15] = Caspase-3/7 induction in CHO-K1 cells by small molecules, qHTS assay (AID 1346980); also: nearly all actives have a fitted effect of over 15% in size
In short: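 Wild-type cells were seeded at 1,500 per well and settled 5 hr at 37 C, 5% CO2, then exposed to DMSO-dissolved compounds for 17 hr. Caspase-Glo 3/7 reagent was added, and luminescence was read after 30min at room temperature.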

[16] = Caspase-3/7 induction in HepG2 cells by small molecules, qHTS cell viability counter screen (AID 1346981); also: series mostly up to about 92 µM; nearly all actives have a fitted effect of over 30% in size
In short: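 Treatment of HepG2 cells with DMSO-delivered compounds ran 16 hr at 37 C following a 5-hr pre-incubation of 2,000 cells/well. CellTiter-Fluor fluorescence, read after 1 hr, served as the viability measure in a qHTS format.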

[17] = target: Nuclear receptor subfamily 1 group I member 2 (Homo sapiens) (UniProt O75469); test: Human pregnane X receptor (PXR) small molecule agonists, qHTS assay (AID 1346982); also: nearly all actives have a fitted effect of over 35% in size
In short: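 Stable HepG2 line reporting PXR-mediated CYP3A4 expression via luciferase. Treatment: 24 hr with compounds in DMSO at 37 C. Detection: ONE-Glo luminescence.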

[18] = target: Thyrotropin-releasing hormone receptor (Homo sapiens) (UniProt P34981); test: qHTS assay to identify small molecule antagonists of the thyrotropin-releasing hormone receptor (TRHR) signaling pathway (AID 1346877; active = well fitted inhibition curve with a large enough effect in the repeat runs, not every such curve was filed as active; also: series mostly up to about 51 µM)
In short: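 Overnight-plated (18 h, 37 °C) HEK293 cells expressing TRHR were dye-loaded 2 h, treated with compound, then stimulated with TRH at 1 nM final. Fluorescence intensity was captured every second for 3 min.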

[19] = target: Thyrotropin-releasing hormone receptor (Homo sapiens) (UniProt P34981); test: qHTS assay to identify small molecule agonists of the thyrotropin-releasing hormone receptor (TRHR) signaling pathway (AID 1346891; calls by dose curve;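 also: HEK293 cells expressing TRHR with calcium dye readout; series mostly up to about 58 µM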)
In short: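 Cells: TRHR-Hek293, seeded and incubated 18 h. Dye loading: 2 h at 37 °C. Compound added from DMSO stock by pin tool. Read-out: kinetic calcium fluorescence over 3 min.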

[20] = target: Nuclear receptor subfamily 1 group I member 2 (Rattus norvegicus) (UniProt Q9R1A7); test: Rat pregnane X receptor (rPXR) activation by small molecules, qHTS assay (AID 1346983); details: rPXR luciferase reporter cells, One-Glo luminescence, 24 h; max activation: stronger effect = higher value; also: nearly all actives have a fitted effect of over 20% in size
In short: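 Cell-based rPXR luciferase reporter assay, 2,000 cells per well, rested 5hr at 37 C before compound addition in DMSO, then 24 hr at 37 C. One-Glo reagent was added and luminescence read after 30 min at room temperature.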
% is scaled to controls: 0 for no effect and ±100 for the full control effect.

Thyrotropin-releasing hormone receptor (Homo sapiens), sequence (P34981 whole entry, looked up): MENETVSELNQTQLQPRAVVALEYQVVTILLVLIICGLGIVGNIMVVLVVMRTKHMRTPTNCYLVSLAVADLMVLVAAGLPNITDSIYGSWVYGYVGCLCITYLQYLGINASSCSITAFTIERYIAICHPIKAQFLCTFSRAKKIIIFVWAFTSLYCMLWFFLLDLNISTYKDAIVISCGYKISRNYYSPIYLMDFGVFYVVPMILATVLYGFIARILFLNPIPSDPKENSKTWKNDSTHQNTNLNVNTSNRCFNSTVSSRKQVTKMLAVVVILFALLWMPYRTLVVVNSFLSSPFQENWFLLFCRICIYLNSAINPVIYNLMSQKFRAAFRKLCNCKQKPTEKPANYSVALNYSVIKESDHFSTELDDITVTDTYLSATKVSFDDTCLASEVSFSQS
Estrogen receptor (Homo sapiens), sequence (P03372 whole entry, looked up): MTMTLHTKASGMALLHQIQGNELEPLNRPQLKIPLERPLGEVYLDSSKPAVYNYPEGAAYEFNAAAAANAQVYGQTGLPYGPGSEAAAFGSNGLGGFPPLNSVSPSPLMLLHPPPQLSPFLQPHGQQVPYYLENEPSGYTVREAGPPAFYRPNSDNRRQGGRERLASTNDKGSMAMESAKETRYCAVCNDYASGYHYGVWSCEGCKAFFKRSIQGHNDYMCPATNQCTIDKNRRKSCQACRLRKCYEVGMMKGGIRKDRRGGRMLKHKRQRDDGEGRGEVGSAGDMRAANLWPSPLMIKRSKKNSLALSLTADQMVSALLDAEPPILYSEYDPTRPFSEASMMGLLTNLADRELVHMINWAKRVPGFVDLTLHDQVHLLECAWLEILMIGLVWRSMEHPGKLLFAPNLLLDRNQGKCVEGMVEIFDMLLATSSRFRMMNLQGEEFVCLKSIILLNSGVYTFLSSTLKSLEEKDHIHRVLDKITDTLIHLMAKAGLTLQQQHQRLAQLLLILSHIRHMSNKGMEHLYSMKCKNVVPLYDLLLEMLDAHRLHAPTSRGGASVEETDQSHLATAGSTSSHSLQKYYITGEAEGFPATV
Thyrotropin receptor (Homo sapiens), sequence (P16473 whole entry, looked up): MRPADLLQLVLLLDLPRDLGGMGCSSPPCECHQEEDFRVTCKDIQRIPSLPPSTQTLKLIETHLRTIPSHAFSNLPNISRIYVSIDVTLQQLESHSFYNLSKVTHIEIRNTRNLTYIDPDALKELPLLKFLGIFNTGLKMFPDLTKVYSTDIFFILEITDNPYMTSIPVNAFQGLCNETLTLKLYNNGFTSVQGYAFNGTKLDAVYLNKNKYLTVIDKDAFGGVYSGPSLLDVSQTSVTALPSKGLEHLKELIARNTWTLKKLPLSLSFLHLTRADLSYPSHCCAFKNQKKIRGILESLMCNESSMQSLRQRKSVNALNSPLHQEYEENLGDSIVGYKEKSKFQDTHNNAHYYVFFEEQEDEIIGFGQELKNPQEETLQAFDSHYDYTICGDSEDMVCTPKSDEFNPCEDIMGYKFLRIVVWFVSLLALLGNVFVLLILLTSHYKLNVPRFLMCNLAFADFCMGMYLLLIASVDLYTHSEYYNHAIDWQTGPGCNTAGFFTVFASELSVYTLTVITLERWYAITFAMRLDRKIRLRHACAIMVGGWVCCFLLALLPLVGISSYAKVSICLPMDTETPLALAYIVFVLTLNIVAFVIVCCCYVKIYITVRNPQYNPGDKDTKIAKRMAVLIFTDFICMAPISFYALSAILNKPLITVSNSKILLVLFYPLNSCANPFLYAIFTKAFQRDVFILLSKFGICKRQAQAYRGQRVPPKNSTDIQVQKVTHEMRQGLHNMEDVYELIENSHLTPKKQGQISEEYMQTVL
Nuclear receptor subfamily 1 group I member 2 (Homo sapiens), sequence (O75469 whole entry, looked up): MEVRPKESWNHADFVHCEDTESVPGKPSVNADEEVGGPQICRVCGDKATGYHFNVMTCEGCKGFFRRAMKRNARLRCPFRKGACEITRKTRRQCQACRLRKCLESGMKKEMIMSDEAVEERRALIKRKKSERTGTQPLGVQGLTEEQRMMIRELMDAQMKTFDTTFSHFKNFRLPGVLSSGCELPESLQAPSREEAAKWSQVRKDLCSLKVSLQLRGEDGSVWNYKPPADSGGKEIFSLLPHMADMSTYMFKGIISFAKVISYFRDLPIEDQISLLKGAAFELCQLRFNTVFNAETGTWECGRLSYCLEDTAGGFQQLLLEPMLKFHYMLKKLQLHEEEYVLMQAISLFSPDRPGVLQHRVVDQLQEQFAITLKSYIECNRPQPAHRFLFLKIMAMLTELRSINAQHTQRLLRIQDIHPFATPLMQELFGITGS
Progesterone receptor (Homo sapiens), sequence (P06401 whole entry, looked up): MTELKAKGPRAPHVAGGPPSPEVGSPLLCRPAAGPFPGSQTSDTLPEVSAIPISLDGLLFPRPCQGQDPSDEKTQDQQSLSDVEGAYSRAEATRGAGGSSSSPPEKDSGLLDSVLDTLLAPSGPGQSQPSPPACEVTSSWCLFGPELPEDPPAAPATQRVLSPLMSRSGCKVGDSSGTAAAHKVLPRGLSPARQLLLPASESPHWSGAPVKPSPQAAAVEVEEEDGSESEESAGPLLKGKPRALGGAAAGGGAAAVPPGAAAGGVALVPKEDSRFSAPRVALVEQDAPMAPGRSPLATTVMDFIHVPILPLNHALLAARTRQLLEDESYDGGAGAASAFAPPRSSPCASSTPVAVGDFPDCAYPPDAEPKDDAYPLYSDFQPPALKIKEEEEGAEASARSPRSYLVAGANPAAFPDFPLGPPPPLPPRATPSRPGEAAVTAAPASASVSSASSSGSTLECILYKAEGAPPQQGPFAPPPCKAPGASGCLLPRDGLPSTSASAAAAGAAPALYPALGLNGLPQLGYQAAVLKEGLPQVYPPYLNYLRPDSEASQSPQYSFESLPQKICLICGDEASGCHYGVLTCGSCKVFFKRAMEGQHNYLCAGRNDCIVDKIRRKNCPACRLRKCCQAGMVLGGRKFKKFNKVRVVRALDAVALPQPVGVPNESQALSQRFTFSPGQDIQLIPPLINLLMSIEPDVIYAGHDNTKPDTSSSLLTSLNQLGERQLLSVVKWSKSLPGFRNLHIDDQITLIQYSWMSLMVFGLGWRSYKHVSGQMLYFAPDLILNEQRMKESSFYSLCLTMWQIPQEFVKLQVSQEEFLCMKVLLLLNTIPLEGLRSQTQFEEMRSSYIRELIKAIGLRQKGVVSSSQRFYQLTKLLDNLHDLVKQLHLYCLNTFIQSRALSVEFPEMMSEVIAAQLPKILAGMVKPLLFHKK
Nuclear receptor subfamily 1 group I member 2 (Rattus norvegicus), sequence (Q9R1A7 whole entry, looked up): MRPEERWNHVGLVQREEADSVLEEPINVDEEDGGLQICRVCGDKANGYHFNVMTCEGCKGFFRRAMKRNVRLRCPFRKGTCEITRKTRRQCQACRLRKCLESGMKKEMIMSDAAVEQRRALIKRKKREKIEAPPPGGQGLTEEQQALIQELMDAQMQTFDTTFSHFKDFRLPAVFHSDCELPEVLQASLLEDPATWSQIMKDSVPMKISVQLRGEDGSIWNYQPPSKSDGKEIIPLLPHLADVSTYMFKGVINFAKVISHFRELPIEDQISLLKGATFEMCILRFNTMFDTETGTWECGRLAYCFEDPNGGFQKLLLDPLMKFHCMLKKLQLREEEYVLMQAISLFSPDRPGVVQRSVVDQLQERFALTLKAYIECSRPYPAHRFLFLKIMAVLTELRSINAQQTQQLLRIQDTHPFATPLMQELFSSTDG

CN(C)c1ccncc1
inactive: Potency [1] | outcome [2] | outcome [3] | outcome [4] | Potency [5] | Potency [6] | outcome [7] | Potency [8] | outcome [9] | outcome [10] | outcome [11] | outcome [12] | outcome [13] | Potency [14] | outcome [15] | outcome [16] | Potency [17]

CCCC(=O)OC
inactive: Potency [1] | outcome [2] | outcome [3] | outcome [4] | Potency [5] | Potency [6] | outcome [7] | Potency [8] | outcome [9] | outcome [10] | outcome [11] | outcome [18] | Potency [19] | outcome [12] | outcome [13] | Potency [14] | outcome [15] | outcome [16] | Potency [17]

CC(C)CC(O)Cc1ccccc1 (stereo not drawn)
inactive: Potency [1] | outcome [2] | outcome [3] | outcome [4] | Potency [5] | Potency [6] | outcome [7] | Potency [8] | outcome [9] | outcome [10] | outcome [11] | outcome [18] | Potency [19] | outcome [12] | outcome [13] | Potency [14] | outcome [15] | outcome [16] | Potency [17]

O=CN1CCCCC1
inactive: Potency [1] | outcome [2] | outcome [3] | outcome [4] | Potency [5] | Potency [6] | outcome [7] | Potency [8] | outcome [9] | outcome [10] | outcome [11] | outcome [12] | outcome [13] | Potency [14] | outcome [15] | outcome [16] | Potency [17]

N#CC1(N)CCCCC1
inactive: Potency [1] | outcome [2] | outcome [3] | outcome [4] | Potency [5] | Potency [6] | Potency [8] | outcome [11] | outcome [18] | Potency [19] | outcome [12] | outcome [13] | Potency [14] | outcome [16] | Potency [17]

N[C@H]1C(O)O[C@H](CO)[C@@H](O)[C@@H]1O (stereo partly drawn)
inactive: Potency [1] | outcome [2] | outcome [3] | outcome [4] | Potency [5] | Potency [6] | outcome [7] | Potency [8] | outcome [9] | outcome [10] | outcome [11] | outcome [18] | outcome [12] | outcome [13] | Potency [14] | outcome [15] | outcome [16] | Potency [17] | max activation [20] 3.63%

CCC(C)(C)C
inactive: Potency [1] | outcome [2] | outcome [3] | outcome [4] | Potency [5] | Potency [6] | outcome [7] | Potency [8] | outcome [10] | outcome [11] | outcome [18] | Potency [19] | outcome [12] | outcome [13] | Potency [14] | outcome [16] | Potency [17]
